Reference: ChEMBL document CHEMBL1961873, “Compounds: GSK PKIS; Assays: Nanosyn kinase panel” (2012)

Legend:
[1] = target: Tyrosine-protein kinase SYK (Homo sapiens) (UniProt P43405); conditions: at 1 µM
[2] = target: T1, Tyrosine-protein kinase Tec (Homo sapiens) (UniProt P42680); conditions: at 0.1 µM
T1 sequence (whole entry): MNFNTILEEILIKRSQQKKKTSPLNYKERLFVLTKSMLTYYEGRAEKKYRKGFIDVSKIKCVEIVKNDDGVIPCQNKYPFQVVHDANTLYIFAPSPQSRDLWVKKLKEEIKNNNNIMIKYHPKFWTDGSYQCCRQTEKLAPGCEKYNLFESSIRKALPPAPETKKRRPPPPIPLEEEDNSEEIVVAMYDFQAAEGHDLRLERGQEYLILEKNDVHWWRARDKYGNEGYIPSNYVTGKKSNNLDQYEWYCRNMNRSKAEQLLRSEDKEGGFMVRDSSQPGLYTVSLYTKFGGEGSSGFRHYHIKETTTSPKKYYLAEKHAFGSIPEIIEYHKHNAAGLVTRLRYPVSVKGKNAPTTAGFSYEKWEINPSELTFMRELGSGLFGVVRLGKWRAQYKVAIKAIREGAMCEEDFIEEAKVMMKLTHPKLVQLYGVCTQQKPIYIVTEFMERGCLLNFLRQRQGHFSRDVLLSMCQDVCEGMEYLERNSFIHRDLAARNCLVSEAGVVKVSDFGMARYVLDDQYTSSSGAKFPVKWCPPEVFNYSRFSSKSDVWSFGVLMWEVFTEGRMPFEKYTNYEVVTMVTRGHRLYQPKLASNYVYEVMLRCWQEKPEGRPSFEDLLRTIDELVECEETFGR

[3] = target: T1, Tyrosine-protein kinase Tec (Homo sapiens); conditions: at 1 µM
[4] = target: Angiopoietin-1 receptor (Homo sapiens) (UniProt Q02763); conditions: at 0.1 µM
Sequence of Angiopoietin-1 receptor (Homo sapiens) (Q02763 whole entry): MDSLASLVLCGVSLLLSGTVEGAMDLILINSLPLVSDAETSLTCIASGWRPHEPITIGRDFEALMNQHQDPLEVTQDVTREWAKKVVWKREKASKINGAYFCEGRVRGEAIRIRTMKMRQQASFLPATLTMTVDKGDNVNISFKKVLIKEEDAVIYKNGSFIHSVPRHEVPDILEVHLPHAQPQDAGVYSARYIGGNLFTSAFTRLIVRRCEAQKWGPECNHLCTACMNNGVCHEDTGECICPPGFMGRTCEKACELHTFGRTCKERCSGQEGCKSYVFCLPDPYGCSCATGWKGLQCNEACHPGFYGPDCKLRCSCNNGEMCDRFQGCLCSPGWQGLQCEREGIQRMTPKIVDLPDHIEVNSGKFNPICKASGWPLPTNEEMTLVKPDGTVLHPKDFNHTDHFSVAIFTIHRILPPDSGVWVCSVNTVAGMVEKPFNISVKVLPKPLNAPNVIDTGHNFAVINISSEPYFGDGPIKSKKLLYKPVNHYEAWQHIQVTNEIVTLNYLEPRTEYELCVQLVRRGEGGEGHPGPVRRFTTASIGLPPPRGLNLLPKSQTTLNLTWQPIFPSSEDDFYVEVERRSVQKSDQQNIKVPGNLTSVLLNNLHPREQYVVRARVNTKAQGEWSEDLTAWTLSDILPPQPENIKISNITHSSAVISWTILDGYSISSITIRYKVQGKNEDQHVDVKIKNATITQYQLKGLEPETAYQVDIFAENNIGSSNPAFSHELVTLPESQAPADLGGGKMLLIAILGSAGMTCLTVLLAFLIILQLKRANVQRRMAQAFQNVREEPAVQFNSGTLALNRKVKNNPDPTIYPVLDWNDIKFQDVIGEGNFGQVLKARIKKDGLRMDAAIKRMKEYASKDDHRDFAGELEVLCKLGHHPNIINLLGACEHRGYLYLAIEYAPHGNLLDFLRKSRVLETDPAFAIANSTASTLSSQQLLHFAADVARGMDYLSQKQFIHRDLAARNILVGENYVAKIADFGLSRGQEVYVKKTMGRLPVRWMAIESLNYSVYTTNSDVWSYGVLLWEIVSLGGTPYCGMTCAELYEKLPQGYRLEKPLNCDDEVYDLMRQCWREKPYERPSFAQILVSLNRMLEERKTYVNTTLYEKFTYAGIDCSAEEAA

[5] = target: Angiopoietin-1 receptor (Homo sapiens) (UniProt Q02763); conditions: at 1 µM
[6] = target: T2, Non-receptor tyrosine-protein kinase TNK1 (Homo sapiens) (UniProt Q13470); conditions: at 0.1 µM
T2 sequence (whole entry): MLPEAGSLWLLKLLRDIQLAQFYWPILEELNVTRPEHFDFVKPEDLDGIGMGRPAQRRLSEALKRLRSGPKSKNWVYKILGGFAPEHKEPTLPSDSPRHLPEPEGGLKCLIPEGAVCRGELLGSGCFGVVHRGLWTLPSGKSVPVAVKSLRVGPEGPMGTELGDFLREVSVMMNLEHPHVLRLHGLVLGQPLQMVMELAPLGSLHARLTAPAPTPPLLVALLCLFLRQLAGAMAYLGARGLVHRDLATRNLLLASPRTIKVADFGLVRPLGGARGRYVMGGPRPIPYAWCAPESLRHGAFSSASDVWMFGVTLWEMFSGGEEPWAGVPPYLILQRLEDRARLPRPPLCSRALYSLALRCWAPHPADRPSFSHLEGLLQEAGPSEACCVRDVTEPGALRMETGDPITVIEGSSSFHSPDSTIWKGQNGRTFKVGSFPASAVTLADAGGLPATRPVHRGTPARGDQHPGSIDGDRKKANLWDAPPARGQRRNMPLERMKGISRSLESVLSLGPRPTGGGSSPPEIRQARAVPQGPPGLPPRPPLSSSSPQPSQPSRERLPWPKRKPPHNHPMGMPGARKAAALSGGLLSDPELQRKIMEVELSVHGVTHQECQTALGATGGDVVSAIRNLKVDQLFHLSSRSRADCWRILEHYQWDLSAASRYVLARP

[7] = target: T2, Non-receptor tyrosine-protein kinase TNK1 (Homo sapiens); conditions: at 1 µM
[8] = target: Activated CDC42 kinase 1 (Homo sapiens) (UniProt Q07912); conditions: at 0.1 µM
Sequence of Activated CDC42 kinase 1 (Homo sapiens) (Q07912 whole entry, looked up): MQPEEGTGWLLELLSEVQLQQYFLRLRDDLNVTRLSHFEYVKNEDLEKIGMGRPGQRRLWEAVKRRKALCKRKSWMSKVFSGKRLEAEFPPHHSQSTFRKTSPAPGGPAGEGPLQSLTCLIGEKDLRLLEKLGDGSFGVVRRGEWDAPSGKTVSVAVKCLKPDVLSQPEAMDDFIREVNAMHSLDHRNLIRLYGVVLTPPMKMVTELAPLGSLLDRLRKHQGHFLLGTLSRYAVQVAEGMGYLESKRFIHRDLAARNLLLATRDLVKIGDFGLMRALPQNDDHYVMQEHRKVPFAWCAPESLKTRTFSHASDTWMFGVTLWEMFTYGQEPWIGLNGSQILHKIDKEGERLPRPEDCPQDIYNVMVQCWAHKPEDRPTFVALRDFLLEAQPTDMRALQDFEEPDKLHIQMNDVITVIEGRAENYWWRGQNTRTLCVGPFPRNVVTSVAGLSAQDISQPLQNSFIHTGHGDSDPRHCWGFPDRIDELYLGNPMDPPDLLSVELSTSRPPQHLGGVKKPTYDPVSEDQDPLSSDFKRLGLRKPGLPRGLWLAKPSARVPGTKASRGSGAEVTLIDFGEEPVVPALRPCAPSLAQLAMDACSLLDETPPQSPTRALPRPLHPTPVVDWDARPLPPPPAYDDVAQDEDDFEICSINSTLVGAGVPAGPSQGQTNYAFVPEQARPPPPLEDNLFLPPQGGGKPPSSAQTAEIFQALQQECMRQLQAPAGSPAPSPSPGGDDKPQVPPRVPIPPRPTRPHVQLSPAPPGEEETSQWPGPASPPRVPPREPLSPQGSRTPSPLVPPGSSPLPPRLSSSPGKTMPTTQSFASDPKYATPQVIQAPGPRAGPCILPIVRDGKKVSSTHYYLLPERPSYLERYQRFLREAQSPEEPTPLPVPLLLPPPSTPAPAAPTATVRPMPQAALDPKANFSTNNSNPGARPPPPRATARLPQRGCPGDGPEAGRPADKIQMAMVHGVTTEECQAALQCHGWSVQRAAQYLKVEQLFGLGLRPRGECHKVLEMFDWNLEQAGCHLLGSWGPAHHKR

[9] = target: Activated CDC42 kinase 1 (Homo sapiens) (UniProt Q07912); conditions: at 1 µM
[10] = target: High affinity nerve growth factor receptor (Homo sapiens) (UniProt P04629); conditions: at 0.1 µM
[11] = target: High affinity nerve growth factor receptor (Homo sapiens) (UniProt P04629); conditions: at 1 µM
[12] = target: BDNF/NT-3 growth factors receptor (Homo sapiens) (UniProt Q16620); conditions: at 0.1 µM
Sequence of BDNF/NT-3 growth factors receptor (Homo sapiens) (Q16620 32-822 limits assumed): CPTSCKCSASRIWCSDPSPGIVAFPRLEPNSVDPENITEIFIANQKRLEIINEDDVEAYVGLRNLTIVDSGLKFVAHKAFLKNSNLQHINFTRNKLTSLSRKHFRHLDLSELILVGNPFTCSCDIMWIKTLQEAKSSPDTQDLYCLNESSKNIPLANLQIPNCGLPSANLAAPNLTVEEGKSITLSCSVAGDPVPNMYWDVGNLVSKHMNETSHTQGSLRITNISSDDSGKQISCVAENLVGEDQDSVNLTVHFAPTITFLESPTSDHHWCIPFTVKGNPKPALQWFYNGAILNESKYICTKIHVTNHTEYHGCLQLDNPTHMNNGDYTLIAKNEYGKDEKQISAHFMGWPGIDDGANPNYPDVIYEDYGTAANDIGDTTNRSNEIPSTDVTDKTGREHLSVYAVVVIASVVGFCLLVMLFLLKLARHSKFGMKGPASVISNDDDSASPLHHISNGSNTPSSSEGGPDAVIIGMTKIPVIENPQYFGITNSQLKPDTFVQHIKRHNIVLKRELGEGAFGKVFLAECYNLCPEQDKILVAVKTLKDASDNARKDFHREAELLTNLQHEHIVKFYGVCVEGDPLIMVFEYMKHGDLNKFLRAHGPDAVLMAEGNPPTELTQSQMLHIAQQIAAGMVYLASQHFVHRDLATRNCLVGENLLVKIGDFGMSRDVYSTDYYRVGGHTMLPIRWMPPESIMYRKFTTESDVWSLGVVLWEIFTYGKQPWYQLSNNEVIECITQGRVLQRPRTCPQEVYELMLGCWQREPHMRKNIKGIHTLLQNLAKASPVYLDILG

[13] = target: BDNF/NT-3 growth factors receptor (Homo sapiens) (UniProt Q16620); conditions: at 1 µM
[14] = target: NT-3 growth factor receptor (Homo sapiens) (UniProt Q16288); conditions: at 0.1 µM
Sequence of NT-3 growth factor receptor (Homo sapiens) (Q16288 32-839 limits assumed): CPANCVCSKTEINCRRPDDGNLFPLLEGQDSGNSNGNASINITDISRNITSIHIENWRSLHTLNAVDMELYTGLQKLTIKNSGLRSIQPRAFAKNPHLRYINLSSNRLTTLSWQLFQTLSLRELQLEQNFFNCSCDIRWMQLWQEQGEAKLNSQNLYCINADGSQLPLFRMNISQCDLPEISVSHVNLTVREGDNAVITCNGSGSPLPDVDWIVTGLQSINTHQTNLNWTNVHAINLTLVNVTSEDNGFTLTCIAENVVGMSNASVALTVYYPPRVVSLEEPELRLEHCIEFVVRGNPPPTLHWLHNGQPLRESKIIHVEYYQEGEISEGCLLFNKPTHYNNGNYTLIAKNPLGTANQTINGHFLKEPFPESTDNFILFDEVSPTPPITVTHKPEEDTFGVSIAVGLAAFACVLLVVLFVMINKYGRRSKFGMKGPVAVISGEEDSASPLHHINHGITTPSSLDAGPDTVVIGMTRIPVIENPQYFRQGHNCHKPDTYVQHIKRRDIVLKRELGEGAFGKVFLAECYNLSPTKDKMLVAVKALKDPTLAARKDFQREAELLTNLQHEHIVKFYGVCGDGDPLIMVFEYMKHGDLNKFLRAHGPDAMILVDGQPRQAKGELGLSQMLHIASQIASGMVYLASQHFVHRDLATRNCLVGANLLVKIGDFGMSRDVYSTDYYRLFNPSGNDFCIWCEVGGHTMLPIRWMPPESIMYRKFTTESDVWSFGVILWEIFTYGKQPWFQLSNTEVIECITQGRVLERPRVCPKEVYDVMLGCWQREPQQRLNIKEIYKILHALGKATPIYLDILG

[15] = target: NT-3 growth factor receptor (Homo sapiens) (UniProt Q16288); conditions: at 1 µM
[16] = target: T3, Tyrosine-protein kinase TXK (Homo sapiens) (UniProt P42681); conditions: at 0.1 µM
T3 sequence (whole entry): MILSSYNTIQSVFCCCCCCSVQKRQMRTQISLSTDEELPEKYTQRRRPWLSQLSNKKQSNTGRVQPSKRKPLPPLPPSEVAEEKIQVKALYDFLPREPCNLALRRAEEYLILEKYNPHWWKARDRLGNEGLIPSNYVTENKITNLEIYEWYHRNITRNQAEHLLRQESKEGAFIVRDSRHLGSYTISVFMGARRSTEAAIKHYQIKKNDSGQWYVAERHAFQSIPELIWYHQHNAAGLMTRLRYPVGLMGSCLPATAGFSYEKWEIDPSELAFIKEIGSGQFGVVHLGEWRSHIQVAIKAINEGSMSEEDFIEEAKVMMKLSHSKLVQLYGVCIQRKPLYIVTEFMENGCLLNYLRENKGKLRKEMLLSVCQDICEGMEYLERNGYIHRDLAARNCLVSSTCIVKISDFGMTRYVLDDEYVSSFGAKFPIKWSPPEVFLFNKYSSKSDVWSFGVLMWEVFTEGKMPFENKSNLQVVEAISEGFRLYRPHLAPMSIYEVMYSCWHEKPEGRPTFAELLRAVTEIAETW

[17] = target: T3, Tyrosine-protein kinase TXK (Homo sapiens); conditions: at 1 µM
[18] = target: Non-receptor tyrosine-protein kinase TYK2 (Homo sapiens) (UniProt P29597); conditions: at 0.1 µM;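 further: each value is a mean of the inhibition readings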
Sequence of Non-receptor tyrosine-protein kinase TYK2 (Homo sapiens) (P29597 whole entry): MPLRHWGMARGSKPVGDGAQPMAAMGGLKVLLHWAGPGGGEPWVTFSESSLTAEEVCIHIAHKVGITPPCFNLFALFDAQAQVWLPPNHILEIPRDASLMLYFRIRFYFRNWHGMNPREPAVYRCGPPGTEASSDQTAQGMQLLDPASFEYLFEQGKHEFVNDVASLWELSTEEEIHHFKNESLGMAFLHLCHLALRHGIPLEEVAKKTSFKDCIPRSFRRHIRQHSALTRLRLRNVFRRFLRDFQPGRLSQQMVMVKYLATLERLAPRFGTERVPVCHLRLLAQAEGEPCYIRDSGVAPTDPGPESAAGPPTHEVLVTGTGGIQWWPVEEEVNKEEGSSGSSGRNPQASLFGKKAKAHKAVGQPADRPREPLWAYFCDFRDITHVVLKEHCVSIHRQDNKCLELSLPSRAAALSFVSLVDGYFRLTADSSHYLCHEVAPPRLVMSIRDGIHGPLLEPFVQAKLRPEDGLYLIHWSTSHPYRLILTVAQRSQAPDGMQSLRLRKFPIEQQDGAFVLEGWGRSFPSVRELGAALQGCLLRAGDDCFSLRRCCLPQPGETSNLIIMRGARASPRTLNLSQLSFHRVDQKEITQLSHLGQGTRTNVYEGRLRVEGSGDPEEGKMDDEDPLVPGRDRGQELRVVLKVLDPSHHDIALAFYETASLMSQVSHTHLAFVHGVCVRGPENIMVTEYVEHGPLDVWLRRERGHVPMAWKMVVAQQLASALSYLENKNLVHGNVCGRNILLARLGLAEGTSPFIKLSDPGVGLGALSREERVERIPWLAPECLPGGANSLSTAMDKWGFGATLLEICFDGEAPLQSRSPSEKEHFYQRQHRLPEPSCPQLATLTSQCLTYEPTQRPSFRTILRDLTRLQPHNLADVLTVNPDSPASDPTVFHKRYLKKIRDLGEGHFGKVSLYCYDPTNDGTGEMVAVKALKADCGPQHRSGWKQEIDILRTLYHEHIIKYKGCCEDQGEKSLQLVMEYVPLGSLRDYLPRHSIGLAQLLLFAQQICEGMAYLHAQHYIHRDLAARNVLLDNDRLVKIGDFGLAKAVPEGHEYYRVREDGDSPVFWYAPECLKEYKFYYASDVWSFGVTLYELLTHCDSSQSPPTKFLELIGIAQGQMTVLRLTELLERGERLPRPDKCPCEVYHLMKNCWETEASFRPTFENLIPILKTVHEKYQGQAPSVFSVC

[19] = target: T4, Dual specificity protein kinase TTK (Homo sapiens) (UniProt P33981); conditions: at 1 µM;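 further: reported figures are mean TTK inhibition at 1 µM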
T4 sequence (whole entry): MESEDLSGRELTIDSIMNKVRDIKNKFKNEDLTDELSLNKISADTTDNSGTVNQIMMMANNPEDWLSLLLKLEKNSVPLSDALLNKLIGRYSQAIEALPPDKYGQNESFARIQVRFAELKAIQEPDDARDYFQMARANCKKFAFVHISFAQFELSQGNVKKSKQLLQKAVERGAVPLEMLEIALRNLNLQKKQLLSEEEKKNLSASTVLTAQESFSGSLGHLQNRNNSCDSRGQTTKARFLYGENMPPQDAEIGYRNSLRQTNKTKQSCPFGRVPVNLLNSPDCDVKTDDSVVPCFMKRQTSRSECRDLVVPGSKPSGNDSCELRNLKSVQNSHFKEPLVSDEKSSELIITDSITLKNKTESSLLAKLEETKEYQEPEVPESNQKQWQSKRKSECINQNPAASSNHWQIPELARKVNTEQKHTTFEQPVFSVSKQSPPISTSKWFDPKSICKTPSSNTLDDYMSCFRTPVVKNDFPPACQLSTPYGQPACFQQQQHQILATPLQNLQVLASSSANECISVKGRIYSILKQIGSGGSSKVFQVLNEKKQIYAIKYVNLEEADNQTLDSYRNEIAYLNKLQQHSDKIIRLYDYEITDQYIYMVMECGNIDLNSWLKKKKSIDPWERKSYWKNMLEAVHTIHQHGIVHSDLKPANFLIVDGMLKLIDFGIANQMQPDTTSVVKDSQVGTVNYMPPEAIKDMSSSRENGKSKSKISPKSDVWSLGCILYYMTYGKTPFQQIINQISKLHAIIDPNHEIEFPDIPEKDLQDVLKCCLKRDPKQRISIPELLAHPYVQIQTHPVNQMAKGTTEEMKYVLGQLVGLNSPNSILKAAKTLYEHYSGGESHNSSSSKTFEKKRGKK

[20] = target: T5, Aurora kinase A (Homo sapiens) (UniProt O14965); conditions: at 0.1 µM;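 further: each reported value is a mean percent inhibition of Aurora-A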
T5 sequence (whole entry): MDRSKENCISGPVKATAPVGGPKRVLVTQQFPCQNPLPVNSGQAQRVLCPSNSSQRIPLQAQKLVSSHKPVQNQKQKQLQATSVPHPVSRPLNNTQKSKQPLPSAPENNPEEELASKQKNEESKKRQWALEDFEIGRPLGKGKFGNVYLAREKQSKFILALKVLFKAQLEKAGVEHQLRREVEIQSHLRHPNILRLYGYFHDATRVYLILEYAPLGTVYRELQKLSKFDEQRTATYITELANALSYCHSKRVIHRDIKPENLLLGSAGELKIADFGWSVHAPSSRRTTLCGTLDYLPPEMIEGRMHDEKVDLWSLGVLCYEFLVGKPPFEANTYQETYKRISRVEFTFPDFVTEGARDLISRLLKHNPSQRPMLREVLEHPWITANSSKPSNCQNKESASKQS

| Compound | inhibition [1] | inhibition [2] | inhibition [3] | inhibition [4] | inhibition [5] | inhibition [6] | inhibition [7] | inhibition [8] | inhibition [9] | inhibition [10] | inhibition [11] | inhibition [12] | inhibition [13] | inhibition [14] | inhibition [15] | inhibition [16] | inhibition [17] | inhibition [18] | inhibition [19] | inhibition [20] |
| --- | --- | --- | --- | --- | --- | --- | --- | --- | --- | --- | --- | --- | --- | --- | --- | --- | --- | --- | --- | --- |
| CN(C)C(=O)O[C@H]1CN[C@H](C#Cc2cc3ncnc(Nc4ccc(OCc5cccc(F)c5)c(Cl)c4)c3s2)C1 | -0.76% | 3.98% | 6.52% | 2.98% | 5.32% | 1.02% | 12% | 1.42% | 1.79% | 2.9% | 0.1% | 1.92% | 2.03% | 1.38% | 2.78% | 2.86% | 4.84% | -7.95% | 6.07% | 1.25% |
| Nc1nccc(-c2c(-c3ccc(F)cc3)ncn2CCCN2CCOCC2)n1 | -0.03% | 3.86% | 3.98% | 8.3% | 8.42% | 1.92% | 5.56% | 0.21% | 1.33% | -0.29% | 2.15% | 1.18% | 6.6% | 0.23% | 4.59% | 3% | 3.47% | -3.95% | 6.61% | 3.86% |
| NS(=O)(=O)c1ccc(-c2cc3ccncc3cc2OCc2ccccc2)cc1 | 0.64% | 2.94% | 4.44% | 1.38% | 3.06% | 3.48% | 16% | 0.6% | 2.21% | 4.15% | 0.22% | 2.7% | 2.46% | 2.49% | 5.04% | 1.58% | 1.28% | -3.96% | 9.25% | 2.34% |
| CCS(=O)(=O)c1ccc(OC)c(Nc2ncc(-c3cccc(OC)c3)o2)c1 | -2.39% | 8.3% | 35.5% | 3.35% | 16.1% | 49% | 90.6% | 2.52% | 15.3% | 7.51% | 30.9% | 7.72% | 43.5% | 11.7% | 49.3% | 14.5% | 53.4% | -5.06% | 7.02% | 4.52% |
| [O-][S+]1CCN(Cc2ccc(-c3ccc4ncnc(Nc5ccc(OCc6ccccc6)c(Cl)c5)c4c3)o2)CC1 | 0% | -0.94% | 1.06% | 0.37% | 1.08% | -0.33% | 9.61% | 0.09% | -0.42% | 1.88% | 3.75% | 1.6% | 2.14% | 0.66% | 0.36% | 0.16% | 2.65% | -1.17% | 8.12% | 1.75% |
